High-throughput results deposited in PubChem BioAssay by National Center for Advancing Translational Sciences (NCATS).
Compounds with a hit are over-represented: about 19% of the library has one in this group of screens.
HT1080NT lethal = kills 2HG-producing HT-1080-NT fibrosarcoma cells. HT-1080-NT fibrosarcoma viability, CellTiter-Glo ATP luminescence, 48 h. Potency, µM (doses to about 46.1 µM), without a hit: at the top dose activity, negative = less viability, most hits filed as cytotoxic. hit rate 1.6% among 360,000. AID 686970;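 note: NT is the 2HG producing partner of a matched IDH1 knockdown line; potency is the fitted concentration of half-maximal effect; 0% = DMSO-treated cells and -100% = media-only wells without cells; nearly all actives have a fitted effect of over 55% in size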
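Read-out is CellTiter-Glo luminescence after 10 minutes at room temperature, following 48 hours' compound treatment of HT-1080-NT cells (750 cells/well, RPMI, 5% FBS, 37 degrees C).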
IL1B secr inh = inflammasome signaling inhibition, IL-1 beta readout. THP-1 LPS/ATP IL-1B secretion, AlphaLISA, 16 h; hits give low values. activity change, % at 57.5 µM. hit rate 4.7% among 360,000. AID 743279; in the data active = activity change below about -50%; inconclusive = mostly about -30% to -49%
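THP-1 cells pretreated 1 hr with compounds (up to 57.5 uM final), then stimulated with LPS (250 ng/mL final) plus ATP (1.25 mM final); secreted IL-1B measured by AlphaLISA after 16 hr, decreased signal indicating inhibition.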
DT40 TDP1 no CPT = qHTS for Inhibitors of human tyrosyl-DNA phosphodiesterase 1 (TDP1): qHTS in cells in absence of CPT | DT40 Tdp1-/- hTDP1 cells, no CPT, ATP luminescence, 48 h | Potency, µM (doses to about 46.2 µM), for the others: top-dose activity change, negative = growth inhibition, usual class: inhibitors | hit rate 15% among 420,000 | AID 686978, 2013; note: potency is the fitted concentration of half-maximal effect; nearly all actives have a fitted effect of over 55% in size
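A cellular qHTS used chicken DT40 cells lacking endogenous Tdp1 but carrying stably transfected human TDP1. Compounds were applied without camptothecin, and cell growth kinetics were judged by ATP-dependent luminescence after ≥48 hr.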
TDP1 cell CPT = growth inhibition of DT40 Tdp1-/-;hTDP1 cells with camptothecin (screen for TDP1 inhibitors) | AID 686979 | chicken DT40 Tdp1-/-;hTDP1 cells + 20 nM CPT, ATP luminescence, 48 h | Potency, µM (series often up to 46.2 µM), for the others: at the highest dose activity change, negative = growth inhibition, usual class: inhibitors | hit rate 12% among 420,000; note: potency is the fitted concentration of half-maximal effect; nearly all actives have a fitted effect of over 55% in size
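Chicken DT40 Tdp1-/- cells complemented with human TDP1, 400 cells/well, exposed to compounds plus 20 nM camptothecin for at least 48 h at 37 C; viability read as ATP content by CellTiter-Glo luminescence.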
HT1080 IDH1KD tx = HT-1080 IDH1 knockdown cell toxicity (counter line); HT-1080 IDH1 knockdown viability, ATP luminescence, 48 h; Potency, µM (top dose mostly 46.1 µM), for inactives: top-dose activity, negative = toxicity, usual class: cytotoxic; hit rate 2% among 360,000;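 note: potency is the fitted concentration of half-maximal effect; 0% = DMSO wells and -100% = cell-free medium wells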
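CellTiter-Glo luminescence after 48 h compound exposure at 37 degrees C of IDH1-knockdown HT-1080 cells in 5% FBS RPMI. %Activity scaled between DMSO wells and cell-free media wells, with curves fitted and assigned curve classes.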
* hit, by the source's call; ! = not active in a repeat; [ ] = another dose, or the depositor's remark. Unless noted, calls come from the whole dose curve; as a rule, active = well fitted curve in the direction sought with a large enough effect; inconclusive = small, poorly fitted or top-dose-only effect, or another doubt; inactive = no such curve, though single readings can be large; an effect the other way counts as inactive or inconclusive. Unless noted, % is set by controls: 0 for no effect and ±100 for the full control effect.

CC(C)NS(=O)(=O)c1ccc(NC(=S)NC(=O)c2ccc(-c3ccccc3)cc2)cc1 was read as HT1080NT lethal inconclusive, IL1B secr inh 27, DT40 TDP1 no CPT 14µM*, TDP1 cell CPT 11µM* and HT1080 IDH1KD tx -28%.
`Cc1cccc(NC(=O)c2ccc3nc(CCc4ccccc4)oc3c2)c1C` gave DT40 TDP1 no CPT inconclusive and TDP1 cell CPT 18µM*.
`CC(=O)Nc1ccc(Nc2nc3ccccc3nc2NS(=O)(=O)c2ccc(Cl)c([N+](=O)[O-])c2)cc1` gave HT1080NT lethal -1%, IL1B secr inh -108*, DT40 TDP1 no CPT 5.8µM*, TDP1 cell CPT 7.3µM* and HT1080 IDH1KD tx 7%.
`O=C(O)c1cccc(-n2c(/C=C/c3ccccc3)nc3ccccc3c2=O)c1` gave HT1080NT lethal 0%, IL1B secr inh 5, DT40 TDP1 no CPT inconclusive, TDP1 cell CPT inconclusive and HT1080 IDH1KD tx -3%.
For Cc1cc(OCC(=O)OCC(=O)c2c(N)n(C)c(=O)n(C)c2=O)ccc1Cl the results were HT1080NT lethal 7%, IL1B secr inh 1, DT40 TDP1 no CPT -42%, TDP1 cell CPT -4% and HT1080 IDH1KD tx 12%.
Screening Clc1ccc(CN2CCC(CNc3ncnc4onc(-c5ccc(Cl)cc5)c34)CC2)cc1 returned DT40 TDP1 no CPT 23µM* and TDP1 cell CPT inconclusive.
For Cc1ccc(CNC(=O)C2CCCN2C(=O)Nc2ccccc2)cc1 (stereo not drawn) the results were HT1080NT lethal -4%, IL1B secr inh -7, DT40 TDP1 no CPT 19%, TDP1 cell CPT 13% and HT1080 IDH1KD tx 2%.
Screening COCCN(C(=O)CCC(=O)Nc1cc(C)on1)C(C(=O)NC(C)(C)C)c1cccc(OC)c1OC (stereo not drawn) returned HT1080NT lethal 13%, IL1B secr inh 4, DT40 TDP1 no CPT -3%, TDP1 cell CPT 0% and HT1080 IDH1KD tx 26%.
Cc1ccc(NC(=O)C(Cc2ccccc2)NS(=O)(=O)c2ccc3c(c2)oc(=O)n3C)c(Cl)c1 (stereo not drawn) was read as DT40 TDP1 no CPT 4% and TDP1 cell CPT 4%.
NC1=NC[C@H](Cc2ccc(O)cc2)N1CC1CCCCC1 was read as HT1080NT lethal -2%, IL1B secr inh -4, DT40 TDP1 no CPT 15µM*, TDP1 cell CPT inconclusive and HT1080 IDH1KD tx -4%.
CCCC1O[C@@H]2C[C@H]3[C@@H]4CCC5=CC(=O)C=C[C@]5(C)[C@H]4[C@@H](O)C[C@]3(C)[C@]2(C(=O)CO)O1 (stereo partly drawn) was read as HT1080NT lethal -3%, IL1B secr inh -65*, DT40 TDP1 no CPT inconclusive, TDP1 cell CPT -3% and HT1080 IDH1KD tx 9%.
For c1ccc(COc2ccc(-c3cc4nc(NCc5ccc6c(c5)OCO6)ccn4n3)cc2)cc1 the results were HT1080NT lethal -19%, IL1B secr inh 45, DT40 TDP1 no CPT 7.3µM*, TDP1 cell CPT 18µM* and HT1080 IDH1KD tx inconclusive.
For Cn1ncc2c(O/N=C(\N)c3ccc(C(F)(F)F)cc3)ncnc21 the results were HT1080NT lethal 21µM*, IL1B secr inh -70*, DT40 TDP1 no CPT 5.2µM*, TDP1 cell CPT 6.5µM* and HT1080 IDH1KD tx 16µM*.
Screening NS(=O)(=O)c1ccc(NC(=S)N2CCN(Cc3ccc(Cl)c(Cl)c3)CC2)cc1 returned HT1080NT lethal -25%, IL1B secr inh -72*, DT40 TDP1 no CPT inconclusive, TDP1 cell CPT inconclusive and HT1080 IDH1KD tx -13%.
Screening Cc1cc(C)c(NC(=O)CNC(=O)c2cc(C3CC3)nc3c2cnn3C(C)C)c(C)c1 returned HT1080NT lethal 0%, IL1B secr inh -21, DT40 TDP1 no CPT 18µM*, TDP1 cell CPT inconclusive and HT1080 IDH1KD tx -10%.
Screening Cc1ccc(CNC(=O)c2cn(C)c(=O)c3c2c2ccccc2n3C)o1 returned HT1080NT lethal 9%, IL1B secr inh 9, DT40 TDP1 no CPT inconclusive, TDP1 cell CPT inconclusive and HT1080 IDH1KD tx -6%.
For Cc1ccc2c(c1)C(c1ccc(F)cc1)N(C(=O)c1cc3ccccc3oc1=O)CC(=O)N2 (stereo not drawn) the results were HT1080NT lethal 0%, IL1B secr inh 0, DT40 TDP1 no CPT -14%, TDP1 cell CPT 0% and HT1080 IDH1KD tx -1%.
Screening c1nc(NC2CC2)c2cc(-c3ccoc3)ccc2n1 returned DT40 TDP1 no CPT -25% and TDP1 cell CPT inconclusive.
O=C(NCCN1CCOCC1)c1cc(-c2ccco2)on1 was read as HT1080NT lethal 4%, IL1B secr inh 3, DT40 TDP1 no CPT 15µM*, TDP1 cell CPT 15µM* and HT1080 IDH1KD tx 10%.
O=[N+]([O-])c1ccc(C(O)C23CN4CN(CN(C4)C2)C3)cc1 (stereo not drawn) was read as HT1080NT lethal 3%, IL1B secr inh -18, DT40 TDP1 no CPT -6%, TDP1 cell CPT inconclusive and HT1080 IDH1KD tx -4%.
For CCNC(=O)C1CCCN(C(=O)C(c2ccccc2)c2ccccc2)CC1 (stereo not drawn) the results were HT1080NT lethal 16%, IL1B secr inh 21, DT40 TDP1 no CPT -19%, TDP1 cell CPT 7% and HT1080 IDH1KD tx -1%.
For O=C(NCCc1ccccc1)C1C(=O)Nc2ccccc2C(=O)N1C1CCCCC1 (stereo not drawn) the results were HT1080NT lethal 7%, IL1B secr inh 30, DT40 TDP1 no CPT -20%, TDP1 cell CPT 6% and HT1080 IDH1KD tx 14%.
Cc1cccc(NC(=O)c2cc(-c3ccc(C)s3)nc3ccccc23)n1 was read as HT1080NT lethal inconclusive, IL1B secr inh -9, DT40 TDP1 no CPT 13µM*, TDP1 cell CPT 18µM* and HT1080 IDH1KD tx inconclusive.
CC1CCN(C(=O)Cn2c(=O)n(Cc3ccco3)c(=O)c3sccc32)CC1 was read as HT1080NT lethal 4%, IL1B secr inh 7, DT40 TDP1 no CPT -21%, TDP1 cell CPT 0% and HT1080 IDH1KD tx 1%.
For COc1ccc(CCCc2nnc(SCC(=O)Nc3ccc(C)cc3C)o2)cc1 the results were DT40 TDP1 no CPT inconclusive and TDP1 cell CPT -29%.
CCCCn1c(CNC(=O)c2cccs2)nc2ccccc21 was read as HT1080NT lethal 8%, IL1B secr inh 5, DT40 TDP1 no CPT inconclusive, TDP1 cell CPT -13% and HT1080 IDH1KD tx -7%.
Screening O=C(Cc1cccc2ccccc12)NCC(=O)Nc1ccccc1F returned HT1080NT lethal -7%, IL1B secr inh 22, DT40 TDP1 no CPT -12%, TDP1 cell CPT -23% and HT1080 IDH1KD tx -14%.
Screening CCN(CC)c1ccc(/C=N/NC(=S)NCc2ccccc2)cc1 returned HT1080NT lethal 7%, IL1B secr inh 30, DT40 TDP1 no CPT 16µM*, TDP1 cell CPT inconclusive and HT1080 IDH1KD tx 3%.
`CNC(=S)/N=C/NOCc1ccc(Cl)cc1Cl` gave HT1080NT lethal inconclusive, IL1B secr inh -51*, DT40 TDP1 no CPT 21µM*, TDP1 cell CPT inconclusive and HT1080 IDH1KD tx inconclusive.
`CCCCOC(=O)Cn1c(=N)n(CCN2CCOCC2)c2ccccc21` gave HT1080NT lethal -2%, IL1B secr inh 20, DT40 TDP1 no CPT -17%, TDP1 cell CPT 9% and HT1080 IDH1KD tx 10%.
